AT treatment = candidate therapy for ataxia-telangiectasia | Potency, µM (titrated, usually from 57.5 µM), for inactives: at the highest dose activation, most hits filed as activators | 0.19% of 320,000 active | F2112 A-T fibroblasts, KAP-1 phosphorylation AlphaLISA; neocarzinostatin DNA damage 30 min before lysis; also: potency is read from the fitted curve at half-maximal effect; % of control where 0% means no effect; nearly all actives have a fitted effect of over 45% in size
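ATM-like activity read as KAP-1 phosphorylation via AlphaLISA donor/acceptor antibody pairs after lysis and 6 hr at 25C. Cells were ATM-null patient fibroblasts (F2112, hTERT), dosed 60 min, then exposed to the DSB inducer NCS for 30 min.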
hERG WT inh = inhibitors of human wildtype KCNH2 potassium channel | Q12809 | U2OS, BacMam KCNH2, thallium flux FluxOr; hits give low values | activity change, % at 1.84 µM | 0.37% of 340,000 active;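 active = maximum activity change below -70%; inconclusive = maximum activity change between -70% and -50%; inactive = maximum activity change above -50%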; also: % is scaled to controls: 0 for no effect and ±100 for the full control effect
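U2OS cells were transduced with wild-type KCNH2 virus (2.03 x 10^8 / mL) for 4 h at room temperature, then cultured overnight at 37 C. Thallium flux was read with FluxOr dye. Rate constants were normalized to DMSO controls.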
KCNH2 3.1 block = inhibitors of human KCNH2 3.1 potassium channel isoform | activity change, % (tested at about 1.8 µM) | 0.95% of 340,000 active | AID 720553 | U2OS KCNH2 3.1, thallium flux FluxOr; hits give low values;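 active = maximum activity change below -70%; inconclusive = maximum activity change from -70% to -50%; inactive = maximum activity change above -50%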;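 also: thallium influx rate constant from kinetic fluorescence after stimulation buffer; % is scaled to controls: 0 for no effect and ±100 for the full control effect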
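FluxOr-based Tl+ influx in U2OS cells transduced with KCNH2 3.1 virus; rate constants normalized to DMSO controls.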
ALOX12 inh = ALOX12 (human) lipoxygenase inhibition. purified 12hLO, xylenol orange hydroperoxide absorbance. Potency, µM (highest dose often 108 µM), without a hit: top-dose activity change, negative = inhibition, hits mostly inhibitors. 1.1% of 580,000 active; also: potency is read from the fitted curve at half-maximal effect; % is scaled to controls: 0 for no effect and ±100 for the full control effect
Target sequence (P18054 whole entry, looked up): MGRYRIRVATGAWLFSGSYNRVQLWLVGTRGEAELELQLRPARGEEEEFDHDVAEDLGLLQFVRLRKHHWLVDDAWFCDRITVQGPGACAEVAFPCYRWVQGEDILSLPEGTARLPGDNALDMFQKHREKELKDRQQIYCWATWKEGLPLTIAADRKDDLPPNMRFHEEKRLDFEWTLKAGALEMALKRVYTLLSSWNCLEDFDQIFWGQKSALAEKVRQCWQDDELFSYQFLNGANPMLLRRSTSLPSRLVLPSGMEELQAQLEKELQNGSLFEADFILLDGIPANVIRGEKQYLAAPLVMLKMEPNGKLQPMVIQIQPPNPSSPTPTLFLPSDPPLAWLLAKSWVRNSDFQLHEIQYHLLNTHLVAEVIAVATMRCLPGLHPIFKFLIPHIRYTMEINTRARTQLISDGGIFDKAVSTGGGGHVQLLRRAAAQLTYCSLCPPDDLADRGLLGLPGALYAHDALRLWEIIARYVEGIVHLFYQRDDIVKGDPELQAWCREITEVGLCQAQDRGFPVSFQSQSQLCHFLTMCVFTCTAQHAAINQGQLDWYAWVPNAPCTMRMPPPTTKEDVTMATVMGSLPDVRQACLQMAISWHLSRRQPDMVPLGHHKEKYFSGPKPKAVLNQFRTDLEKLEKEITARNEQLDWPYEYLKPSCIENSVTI
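Purified human 12hLO at 150 nM in 25 mM Hepes, 0.01% Triton X-100, pH 7.0, preincubated 15 min at room temperature with compound. Reaction started with 40 uM arachidonic acid, 30 min at room temperature. Hydroperoxide measured by Fe-xylenol orange, 573/405 nm absorbance ratio.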
* = called active by the depositor; u = inconclusive; x = no result given; ! = repeats disagree; [ ] = dose if it differs, or a comment. Compounds with a hit are over-represented: about 1.8% of the library has one in this group of screens. Unless noted, calls follow the shape of the dose curve; as a rule, active = well fitted curve in the direction sought with a large enough effect; inconclusive = small, poorly fitted or top-dose-only effect, or another doubt; inactive = no such curve, though single readings can be large; an effect the other way counts as inactive or inconclusive.

SMILES	AT treatment	hERG WT inh	KCNH2 3.1 block	ALOX12 inh
Fc1ccc(-c2n[nH]c(=S)n2Cc2ccccc2)cc1	-10%	-3	5	x
Cc1ccc(C2C(C(=O)c3cccs3)=C(O)C(=O)N2c2nncs2)cc1 (centres undefined)	x	x	x	2.2µM*
CCN1CCCN(S(=O)(=O)c2cnn(CC)c2)CC12CCOCC2	x	x	x	49%
COc1ccccc1CNc1ncncc1-c1nc(-c2ccccc2)no1	x	x	x	12%
CCOC(=O)CSc1nc2ccccc2c(=O)n1Cc1ccco1	16%	3	0	16%
O=C(c1ccco1)N1CCN(C(=O)C2CCN(c3nnc(N4CCCCC4=O)s3)CC2)CC1	x	x	x	-5%
COc1ccc(OC)c(CNC(=O)C2CCN(C(=O)N3CC4CC(C3)[C@H]3CCCC(=O)N3C4)CC2)c1 (some centres undefined)	x	x	x	46%
CCN1CCCC1CNc1ncnc2c1[nH]c1ccc(Cl)cc12 (centres undefined)	7%	-112*	-110*	0%
COc1ccccc1CNc1nc(-c2ccccc2)cs1	x	x	x	14µM*
COc1ccc(-c2cn3c(n2)CO[C@@H](CNCc2ccc(Cl)cc2)C3)cc1	x	x	x	8.9µM*
COc1ccc(C(=O)Oc2cc3c4c(c2)C(C)=CC(C)(C)N4C(=O)C3=O)cc1OC	-4%	16	-72*	-3%
Cc1sc2nc[nH]c(=O)c2c1-c1ccc(F)cc1	1%	5	4	-9%
Cc1cnn(Cc2c(C(=O)N3C[C@@H](C(N)=O)[C@H](c4nc(C)no4)C3)noc2C)c1	x	x	x	-6%
COc1ccccc1Cc1nnnn1CC(=O)O	7%	0	-92*	-14%
Cc1ccc(NC(=S)NNc2ncc(C(F)(F)F)cc2Cl)cc1	0%	0	1	-10%
Cn1c(SCC(N)=O)nnc1-c1cnccn1	19%	x	-6	6%
COc1ccc(-c2cc(NC=O)c3ncc(-c4ccc(OC)c(OC)c4)n3c2)c(OC)c1	x	x	x	56µM*
CC1(C)CC(=O)C2=C(C1)N(c1ccc(F)cc1)C(=O)C2(O)C(F)(F)F (centres undefined)	26%	7	-120*	10%
COc1cc2c(cc1OC)C(C(=O)Nc1ccc(F)c(Cl)c1)CC(=O)N2 (centres undefined)	5%	2	-110*	-13%
C[C@@H]1CN([C@H](C)CO)C(=O)c2cccc(NC(=O)c3ccncc3)c2O[C@@H]1CN(C)Cc1ccc(C(=O)O)cc1	22%	-6	-85*	-28%
CCOC(=O)c1nn(-c2ccc(Br)cc2)cc1C(=O)c1cccc2ccccc12	2%	-4	-104*	0%
CC(C)Oc1ccc(OCCn2c(=S)[nH]c3c(N)ncnc32)cc1	-3%	x	-12	45µM*
CN(C)S(=O)(=O)c1cccc(NC(=S)NC23CC4CC(CC(C4)C2)C3)c1	3%	-3	3	u
COC(=O)c1ccc2nc(-c3ccco3)c(Cc3ccccc3)n2c1	x	x	x	40µM*
CCOC(=O)C(=NC1CCS(=O)(=O)C1)NNc1ccccc1Cl (centres undefined)	18%	3	-3	13µM*
SMILES	AT treatment	hERG WT inh	KCNH2 3.1 block	ALOX12 inh
CCn1nc(C(=O)NCCC(C)C)c2ccccc2c1=O	x	x	x	-4%
COc1ccc(-c2cc(-c3nc(-c4cccc(Cl)c4)no3)[nH]n2)cc1	x	x	x	-3%
CCCCNc1c(-c2ccc(SC3CCCCC3)c(OC)c2)nc2ccc(C)cn12	22%	8	-72*	u
COc1ccc(NC(=O)c2ccc(-c3ccccc3)cc2)cc1S(=O)(=O)N1CCOCC1	1%	1	-71*	-11%
Cc1cccc(S(=O)(=O)c2c(N)n(Cc3ccco3)c3nc4ccccc4nc23)c1	20%	-5	15	0%
S=c1nc(-c2ccccc2Br)[nH][nH]1	-3%	-18	4	25µM*
Cc1cccc2c1NC(=O)C21CC(=O)Nc2c1sc(C(=O)O)c2-c1ccccc1 (centres undefined)	x	x	x	-24%
OC(CC#CCN1CCCC1)(c1ccccc1)c1ccccc1	-12%	10	3	u
Cc1cc(C(=O)NC(=S)Nc2ccccc2N2CCOCC2)ccc1[N+](=O)[O-]	-2%	-3	-10	28µM*
O=C(NCC1CCCO1)c1ccc2oc(-c3ccc(C(F)(F)F)cc3)nc2c1 (centres undefined)	x	x	x	82%
CC(=O)Nc1ccc(C(=O)c2ccccc2)cc1	6%	-1	5	1%
Fc1ccccc1C1c2[nH]c3ccccc3c2CCN1Cc1cccn1-c1ncccn1 (centres undefined)	7%	-44	-71*	-15%
N#CC1=C(N)NC(SCc2ccc(Br)cc2)=C(C#N)C12CCCCC2	-1%	0	-12	u
c1ccc(-c2cnc(CSc3nnnn3-c3ccccc3)o2)cc1	x	x	x	6%
O=C(Nc1ccccc1)c1c2c(nc3ccccc13)CCCC2	4%	2	-2	11%
S=C(NCCc1ccccc1)N/N=C/c1ccccc1Cl	-2%	-4	1	40µM*
N#Cc1nc(-c2ccc(S(=O)(=O)N3CCCCC3)cc2)oc1NCc1ccco1	x	x	x	-8%
O=C(Nc1ccccc1-c1ccccc1)c1ccccc1C(F)(F)F	x	x	x	-4%
CCCCCCCC(=O)Nc1cc(C(=O)NCCC)ccc1N1CCC2(CC1)CC(c1ccccc1)=NO2	-7%	-113*	-90*	0%
CC1(c2ccccc2)N(Cc2ccccc2C#N)C(=O)OC12CCN(Cc1c[nH]c3ccccc13)CC2 (centres undefined)	x	x	x	32µM*
Nc1nc(-c2ccccc2Cl)cs1	x	4	-71*	u
Cc1ccc(NC(=S)NNc2ccc([N+](=O)[O-])cc2S(=O)(=O)Nc2ccccc2C(=O)O)cc1C	1%	-5	-1	10µM*
CC(C)Nc1nc(NC(N)=S)nc(NC(C)(C)C)n1	1%[11.5 µM]	-6	-12	45µM*
CC(C)c1ccc(S(=O)(=O)/N=C2\C=C(NS(=O)(=O)c3ccccc3)C(=O)c3ccccc32)cc1	u	-5	12	35µM*
CC(C)C(=O)Nc1nnc(SCC(=O)NCC2CCCO2)s1 (centres undefined)	2%	-6	-85*	-4%
SMILES	AT treatment	hERG WT inh	KCNH2 3.1 block	ALOX12 inh
Oc1ccc2ccccc2c1SSc1c(O)ccc2ccccc12	x	x	x	1.7µM*
Cc1ccc(-n2cc(CN3CCNC(=O)CC3)c(-c3ccc(F)cc3)n2)cc1	6%	-4	2	-4%
CC1CCCCN1C(=O)CN1C(=O)N(c2cc(F)ccc2F)S(=O)(=O)c2ccccc21 (centres undefined)	x	x	x	6%
CNC(=S)N/N=C/c1ccc(C(C)C)cc1	x	3	-5	-21%
CCN(CC)CCCNC(=O)c1cc(Nc2ccc(OC)cc2)nc2ccccc12	20%	-4	-41	26%
Fc1cccc(/C=N/Nc2ccc(Cl)c(Cl)c2)c1	x	x	x	5µM*
N#C/C(=C/c1ccccc1)C(=O)Nc1ccc(N2CCOCC2)cc1	x	x	x	2.5µM*
Cc1ccc(S(=O)(=O)c2ccc(C)cc2)cc1	6%	-26	-5	3%
